{
  "source": "the supplement of paper PMC9135407",
  "note": "Counter-ions that a name gives are not always drawn.",
  "data": [
    {"test_system": "primary human hepatic stellate cells (donor 1)", "assay": "ACTA2 mRNA fold change vs DMSO (normalised to PSMB2); higher = more ACTA2 expression", "details": "48 h", "method": "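Secondary qRT-PCR screen in primary human HSCs (donor 1), 384-well plates, with compounds dispensed in quadruplicate and incubated for 48 h. Cells-to-CT lysates were used for multiplexed TaqMan qPCR of ACTA2 or COL1A1 with PSMB2 as reference. Fold changes versus DMSO come from a linear model (Ct_gene ~ Ct_PSMB2 + plate + chemical). A hit is defined as COL1A1 and ACTA2 FC <0.5 (FDR <0.05) with PSMB2 between 0.2 and 2.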", "values": [
      {"smiles": "CC[C@]1(O)C[C@@H]2CN(CCc3c([nH]c4ccccc34)[C@@](C(=O)OC)(c3cc4c(cc3OC)N(C)[C@H]3[C@@](O)(C(=O)OC)[C@H](OC(C)=O)[C@]5(CC)C=CCN6CC[C@]43[C@@H]65)C2)C1", "note": "[Vinblastine sulfate] (33.3333 µM)", "ACTA2 mRNA fold change": 0.02},
      {"smiles": "CC(C)c1cc(-c2n[nH]c(=O)n2-c2ccc3c(ccn3C)c2)c(O)cc1O", "note": "[Ganetespib (STA-9090)] (33.3333 µM)", "ACTA2 mRNA fold change": 0.605},
      {"smiles": "CNCc1ccc(C)c(NC(=O)c2ccc(Nc3nc(-c4ccccc4)c4ccccc4n3)cc2)c1", "note": "(33.3333 µM)", "ACTA2 mRNA fold change": 0.0244},
      {"smiles": "O=C1NCN(c2ccccc2)C12CCN(CCCC(c1ccc(F)cc1)c1ccc(F)cc1)CC2", "note": "[Fluspirilene] (14.0333 µM)", "ACTA2 mRNA fold change": 1.03},
      {"smiles": "CN(C)CCC(c1ccc(Br)cc1)c1ccccn1", "note": "(stereo not given) [Brompheniramine maleate] (33.3333 µM)", "ACTA2 mRNA fold change": 1.25},
      {"smiles": "C#C[C@]1(O)CC[C@H]2[C@@H]3CCC4=Cc5oncc5C[C@]4(C)[C@H]3CC[C@@]21C", "note": "[Danazol] (33.3333 µM)", "ACTA2 mRNA fold change": 0.0332},
      {"smiles": "CS(=O)(=O)CCNCc1ccc(-c2ccc3ncnc(Nc4ccc(OCc5cccc(F)c5)c(Cl)c4)c3c2)o1", "note": "(6.66667 µM)", "ACTA2 mRNA fold change": 1.05},
      {"smiles": "c1ccc2c(NCCCCCCCNc3c4c(nc5ccccc35)CCCC4)c3c(nc2c1)CCCC3", "note": "[bis(7)-Tacrine] (3.33333 µM)", "ACTA2 mRNA fold change": 0.0296},
      {"smiles": "CN1CCN(C2=Cc3ccccc3Oc3ccc(Cl)cc32)CC1", "note": "(33.3333 µM)", "ACTA2 mRNA fold change": 0.196},
      {"smiles": "Cn1cc(C2=C(c3ccc(Cl)cc3Cl)C(=O)NC2=O)c2ccccc21", "note": "(33.3333 µM)", "ACTA2 mRNA fold change": 0.332},
      {"smiles": "CN1CCC(=C2c3ccccc3C=Cc3ccccc32)CC1", "note": "[Cyproheptadine] (33.3333 µM)", "ACTA2 mRNA fold change": 0.172},
      {"smiles": "CNCCC(Oc1ccc(C(F)(F)F)cc1)c1ccccc1", "note": "(stereo not given) [Fluoxetine hydrochloride] (33.3333 µM)", "ACTA2 mRNA fold change": 0.0314},
      {"smiles": "COc1cc2ncn(-c3cc(OCc4ccccc4C(F)(F)F)c(C(N)=O)s3)c2cc1OC", "note": "(33.3333 µM)", "ACTA2 mRNA fold change": 0.333},
      {"smiles": "CNc1nccc(-c2cccnc2Oc2cc(C(=O)Nc3cccc(C(F)(F)F)c3)ccc2C)n1", "note": "(33.3333 µM)", "ACTA2 mRNA fold change": 0.569},
      {"smiles": "Cc1cnc(-c2cnc(NCCNc3ccc(C#N)cn3)nc2-c2ccc(Cl)cc2Cl)[nH]1", "note": "(33.3333 µM)", "ACTA2 mRNA fold change": 0.259},
      {"smiles": "COc1cc2nc(N3CCCN(C)CC3)nc(NC3CCN(Cc4ccccc4)CC3)c2cc1OC", "note": "(3.33333 µM)", "ACTA2 mRNA fold change": 0.0176},
      {"smiles": "C#CC1(O)CC[C@H]2[C@@H]3CCC4=CC(=O)CC[C@@H]4[C@H]3CC[C@@]21CC", "note": "(stereo not given in full) [Norgestrel] (21.3333 µM)", "ACTA2 mRNA fold change": 0.714},
      {"smiles": "CCNC(=O)c1noc(-c2cc(C(C)C)c(O)cc2O)c1-c1ccc(CN2CCOCC2)cc1", "note": "(11.1 µM)", "ACTA2 mRNA fold change": 1.19},
      {"smiles": "Cc1nc(Nc2ncc(C(=O)Nc3c(C)cccc3Cl)s2)cc(N2CCN(CCO)CC2)n1", "note": "(33.3333 µM)", "ACTA2 mRNA fold change": 0.192},
      {"smiles": "CSc1ccc2c(c1)C(N1CCN(C)CC1)Cc1ccccc1S2", "note": "(stereo not given) [Methiothepin maleate] (33.3333 µM)", "ACTA2 mRNA fold change": 0.00993},
      {"smiles": "Cc1cc(Nc2cc(N3CCN(C)CC3)nc(/C=C/c3ccccc3)n2)n[nH]1", "note": "(11.1 µM)", "ACTA2 mRNA fold change": 0.703},
      {"smiles": "CCCCc1oc2ccccc2c1C(=O)c1cc(I)c(OCCN(CC)CC)c(I)c1", "note": "(33.3333 µM)", "ACTA2 mRNA fold change": 0.0284},
      {"smiles": "CC(C)NCCCn1c(Sc2cc3c(cc2I)OCO3)nc2c(N)ncnc21", "note": "(33.3333 µM)", "ACTA2 mRNA fold change": 1.26},
      {"smiles": "CN(C)C/C=C(/c1ccc(Br)cc1)c1cccnc1", "note": "[Zimelidine dihydrochloride] (11.1 µM)", "ACTA2 mRNA fold change": 0.452},
      {"smiles": "CCN(CC)CCNC(=O)c1c(C)[nH]c(/C=C2\\C(=O)Nc3ccc(F)cc32)c1C", "note": "(6.66667 µM)", "ACTA2 mRNA fold change": 1.2},
      {"smiles": "CN1CCN(Cc2ccc(-c3cnc4[nH]cc(-c5ccc6[nH]ccc6c5)c4c3)cc2)CC1", "note": "(6.66667 µM)", "ACTA2 mRNA fold change": 0.042},
      {"smiles": "C[C@@H](Oc1cc(-c2cnn(C3CCNCC3)c2)cnc1N)c1c(Cl)ccc(F)c1Cl", "note": "(11.1 µM)", "ACTA2 mRNA fold change": 0.15},
      {"smiles": "CCN(CC)CCOc1ccc(Cc2ccccc2)cc1", "note": "[DPPE fumarate] (33.3333 µM)", "ACTA2 mRNA fold change": 0.397},
      {"smiles": "COC(=O)C[C@](O)(CCCC(C)(C)O)C(=O)O[C@@H]1C(OC)=C[C@]23CCCN2CCc2cc4c(cc2[C@H]13)OCO4", "note": "[Homoharringtonine] (33.3333 µM)", "ACTA2 mRNA fold change": 0.0673},
      {"smiles": "CNCCCC12CCC(c3ccccc31)c1ccccc12", "note": "[Maprotiline hydrochloride] (33.3333 µM)", "ACTA2 mRNA fold change": 0.0243},
      {"smiles": "OCCN1CCN(CCCN2c3ccccc3Sc3ccc(C(F)(F)F)cc32)CC1", "note": "(33.3333 µM)", "ACTA2 mRNA fold change": 0.0188},
      {"smiles": "Cc1ccc(S(=O)(=O)/C=C/C#N)cc1", "note": "(33.3333 µM)", "ACTA2 mRNA fold change": 0.24},
      {"smiles": "C[C@H]1O[C@@H](O[C@H]2[C@@H](O)C[C@H](O[C@H]3[C@@H](O)C[C@H](O[C@H]4CC[C@@]5(C)[C@H](CC[C@@H]6[C@@H]5C[C@@H](O)[C@]5(C)[C@@H](C7=CC(=O)OC7)CC[C@]65O)C4)O[C@@H]3C)O[C@@H]2C)C[C@H](O)[C@@H]1O", "note": "[Digoxin] (33.3333 µM)", "ACTA2 mRNA fold change": 0.0126},
      {"smiles": "CC#CCOC(=O)c1c(C)nc2sc3c(c2c1N)CCC(O)C3", "note": "(stereo not given) (33.3333 µM)", "ACTA2 mRNA fold change": 0.806},
      {"smiles": "CCN(CC)CCCCNc1ncc2cc(-c3c(Cl)cccc3Cl)c(NC(=O)NC(C)(C)C)nc2n1", "note": "(33.3333 µM)", "ACTA2 mRNA fold change": 0.196},
      {"smiles": "Cc1ccc2c(c1)c1c3n2CCNC3CCC1", "note": "(stereo not given) [Pirlindole mesylate] (20.6667 µM)", "ACTA2 mRNA fold change": 0.712},
      {"smiles": "COC(=O)N[C@H](C(=O)N1CCC[C@H]1c1ncc(-c2ccc(-c3ccc(-c4cnc([C@@H]5CCCN5C(=O)[C@@H](NC(=O)OC)C(C)C)[nH]4)cc3)cc2)[nH]1)C(C)C", "note": "(33.3333 µM)", "ACTA2 mRNA fold change": 0.0331},
      {"smiles": "CN1CCC(Nc2ncc3ncnc(Nc4ccc(F)c(Cl)c4)c3n2)CC1", "note": "[BIBX 1382 dihydrochloride] (33.3333 µM)", "ACTA2 mRNA fold change": 0.00877},
      {"smiles": "N=C(N)SCCc1ccc(OCc2ccc([N+](=O)[O-])cc2)cc1", "note": "[KB-R7943 mesylate] (33.3333 µM)", "ACTA2 mRNA fold change": 0.0804},
      {"smiles": "CCCCCCCCCCCCCCCCn1cc[n+](Cc2ccccc2)c1C", "note": "(11.1 µM)", "ACTA2 mRNA fold change": 0.0378}
    ]}
  ]
}
